Results filed as inconclusive are left out. Where a call stands in place of a potency, no number is given. Values without a mark were called inactive. Calls of active or inactive are those of the source. Calls come from the whole dose curve; as a rule, active = well fitted curve in the direction sought with a large enough effect; inconclusive = small, poorly fitted or top-dose-only effect, or another doubt; inactive = no such curve, though single readings can be large; an effect the other way counts as inactive or inconclusive.
Experiments:
[1] = target: Rap guanine nucleotide exchange factor 3 (Homo sapiens) (UniProt O95398); test: Confirmatory qHTS for antagonist of cAMP-regulated guanine nucleotide exchange factor 3 (EPAC1) (AID 1645880); conditions: EPAC1 Rap1B-BODIPY-GDP exchange, fluorescence; activity, negative = inhibition: at 115 µM (top of the series); note: nearly all actives have a fitted effect of over 55% in size; note: potency is the fitted concentration of half-maximal effect
Method in brief: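 Nucleotide exchange uses 100 nM EPAC1, 250 nM RAP1B-BODIPY-GDP and 50 uM GDP, with compounds in a concentration-titration series. After 5 min at room temperature, fluorescence (480 nm ex/540 nm em) is read every 5 min for 30 min. Data are normalized to control ATA and DMSO.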

[2] = target: Rap guanine nucleotide exchange factor 3 (Homo sapiens) (UniProt O95398); test: Confirmatory qHTS for agonist of cAMP-regulated guanine nucleotide exchange factor 3 (EPAC1) (AID 1645881); note: nearly all actives have a fitted effect of over 75% in size; note: potency is the fitted concentration of half-maximal effect;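 for activation: EPAC1 catalysed release of BODIPY-GDP from Rap1B seen as fluorescence loss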
[3] = target: Rap guanine nucleotide exchange factor 4 (Homo sapiens) (UniProt Q8WZA2); test: Confirmatory qHTS for agonist of cAMP-regulated guanine nucleotide exchange factor 4 (EPAC2) (AID 1645884);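 note: nucleotide exchange releases bodipy-GDP from Rap1 and this lowers its fluorescence; nearly all actives have a fitted effect of over 65% in size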; note: potency is the fitted concentration of half-maximal effect
[4] = target: Rap guanine nucleotide exchange factor 4 (Homo sapiens) (UniProt Q8WZA2); test: Confirmatory qHTS for antagonist of cAMP-regulated guanine nucleotide exchange factor 4 (EPAC2) (AID 1645885); note: nearly all actives have a fitted effect of over 25% in size; note: potency is the fitted concentration of half-maximal effect
[5] = target: Rap guanine nucleotide exchange factor 3 (Homo sapiens) (UniProt O95398); test: Counterscreen qHTS for antagonist of cAMP-regulated guanine nucleotide exchange factor 3 (EPAC1) (AID 1645888);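 note: fluorescence loss as bound BODIPY-GDP is released from Rap1B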
Method in brief: (§1)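 Rap1B–BODIPY-GDP (250 nM) with 50 uM GDP; compounds pin-transferred to 9.74 nM–152 uM final (activator) or from 7.32 nM upwards (inhibitor). Fluorescence Ex/Em 480/540 nm read at 5 and 30 min, then after adding cAMP or buffer, at room temperature.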

[6] = target: Rap guanine nucleotide exchange factor 3 (Homo sapiens) (UniProt O95398); test: Counterscreen qHTS for agonist of cAMP-regulated guanine nucleotide exchange factor 3 (EPAC1) (AID 1645889); note: nearly all actives have a fitted effect of over 40% in size; note: potency is the fitted concentration of half-maximal effect
Method in brief: as §1

Chain of Rap guanine nucleotide exchange factor 4 (Homo sapiens) (Q8WZA2 whole entry, looked up): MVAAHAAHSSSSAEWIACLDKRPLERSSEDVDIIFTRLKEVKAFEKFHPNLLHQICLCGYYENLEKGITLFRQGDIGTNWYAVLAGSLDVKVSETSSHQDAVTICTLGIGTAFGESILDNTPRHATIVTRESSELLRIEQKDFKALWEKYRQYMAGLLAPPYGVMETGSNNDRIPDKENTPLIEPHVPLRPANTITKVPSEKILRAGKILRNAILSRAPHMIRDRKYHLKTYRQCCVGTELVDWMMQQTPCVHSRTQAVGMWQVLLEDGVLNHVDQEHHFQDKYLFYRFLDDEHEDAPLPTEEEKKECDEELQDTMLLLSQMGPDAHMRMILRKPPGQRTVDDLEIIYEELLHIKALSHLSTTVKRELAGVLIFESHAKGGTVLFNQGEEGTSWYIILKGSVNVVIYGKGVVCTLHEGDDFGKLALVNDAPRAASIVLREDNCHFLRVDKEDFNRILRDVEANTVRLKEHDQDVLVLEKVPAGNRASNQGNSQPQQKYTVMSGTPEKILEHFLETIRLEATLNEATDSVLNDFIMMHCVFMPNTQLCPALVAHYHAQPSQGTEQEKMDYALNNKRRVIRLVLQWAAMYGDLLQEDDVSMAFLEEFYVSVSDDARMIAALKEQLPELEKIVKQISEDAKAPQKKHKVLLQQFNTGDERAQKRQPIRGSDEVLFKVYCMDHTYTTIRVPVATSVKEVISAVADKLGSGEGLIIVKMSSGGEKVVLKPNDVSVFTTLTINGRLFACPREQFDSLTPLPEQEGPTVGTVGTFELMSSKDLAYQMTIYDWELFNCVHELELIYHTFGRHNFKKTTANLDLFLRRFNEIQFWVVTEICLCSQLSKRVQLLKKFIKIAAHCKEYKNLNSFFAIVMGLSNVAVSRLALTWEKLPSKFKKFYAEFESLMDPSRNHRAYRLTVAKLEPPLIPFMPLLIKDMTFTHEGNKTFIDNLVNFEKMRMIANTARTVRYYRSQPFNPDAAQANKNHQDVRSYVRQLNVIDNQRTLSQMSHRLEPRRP
Chain of Rap guanine nucleotide exchange factor 3 (Homo sapiens) (O95398 whole entry, looked up): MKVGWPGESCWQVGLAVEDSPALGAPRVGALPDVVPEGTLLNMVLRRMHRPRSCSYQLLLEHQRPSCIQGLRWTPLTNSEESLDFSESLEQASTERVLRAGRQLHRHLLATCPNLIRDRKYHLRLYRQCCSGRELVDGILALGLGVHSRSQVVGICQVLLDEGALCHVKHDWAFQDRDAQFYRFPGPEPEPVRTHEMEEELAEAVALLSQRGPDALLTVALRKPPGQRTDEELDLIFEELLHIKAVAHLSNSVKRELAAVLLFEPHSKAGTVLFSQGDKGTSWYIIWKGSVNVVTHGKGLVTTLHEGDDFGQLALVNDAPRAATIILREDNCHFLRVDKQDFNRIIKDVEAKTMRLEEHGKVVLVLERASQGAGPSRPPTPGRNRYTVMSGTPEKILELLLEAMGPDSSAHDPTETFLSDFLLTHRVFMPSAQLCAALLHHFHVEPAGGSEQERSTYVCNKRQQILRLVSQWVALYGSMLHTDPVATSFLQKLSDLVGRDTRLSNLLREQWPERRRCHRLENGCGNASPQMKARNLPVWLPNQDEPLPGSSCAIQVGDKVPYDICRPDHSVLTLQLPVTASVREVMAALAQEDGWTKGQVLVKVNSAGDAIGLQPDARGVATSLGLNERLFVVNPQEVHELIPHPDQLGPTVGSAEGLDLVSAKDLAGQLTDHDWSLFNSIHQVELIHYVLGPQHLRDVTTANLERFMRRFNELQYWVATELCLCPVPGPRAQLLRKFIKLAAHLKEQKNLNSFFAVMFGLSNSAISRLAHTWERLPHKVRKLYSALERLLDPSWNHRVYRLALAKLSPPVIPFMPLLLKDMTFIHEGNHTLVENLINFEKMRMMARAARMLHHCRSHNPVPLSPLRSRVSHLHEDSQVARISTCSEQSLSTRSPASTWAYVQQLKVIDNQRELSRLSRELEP

Row | SMILES | Potency [1] | Potency [2] | Potency [3] | Potency [4] | Potency [5] | Potency [6] | outcome [4] | activation [3] | activity change, negative = inhibition [5] | activation [6]
1 | CN(Cc1ccc(Cl)cc1Cl)C(=O)CN1C(=O)NC2(CCCC2)C1=O | inactive | inactive | inactive | inactive | inactive | inactive | – | – | – | –
2 | COc1ccc2nc3oc(C(=O)Nc4cccc(C(F)(F)F)c4)cc3cc2c1 | inactive | inactive | inactive | inactive | inactive | inactive | – | – | – | –
3 | CSc1ccc(CCNC(=O)c2csc3c2CCCCC3)cc1 | inactive | inactive | inactive | – | inactive | inactive | inactive [at 12.7 µM] | – | – | –
4 | COc1ccc(C(=O)Nc2cccc(/C=C(/CCC(=O)O)c3nc4ccccc4s3)c2)cc1 | 15.1 µM (active) | inactive | inactive | inactive | inactive | inactive | – | – | – | –
5 | O=C(NCc1ccco1)c1sc(=S)n2c1[nH]c(=O)c1ccccc12 | 14.1 µM (active) | inactive | – | inactive | – | – | – | 1.94% [at 17.1 µM, percent relative to cAMP agonist control] | 3.28% [at 30.8 µM] | -8.6% [at 30.8 µM]
6 | Cc1nnc(SCc2nnc(-c3ccc(Cl)cc3)o2)n1-c1ccccc1 | inactive | inactive | inactive | inactive | inactive | inactive | – | – | – | –
7 | Cc1ccc(/C(O)=C2/C(=O)C(=O)OC2c2ccc(Cl)cc2)cc1 (configuration not stated) | 39.8 µM (active) | inactive | – | inactive | – | – | – | 1.22% [at 17.1 µM, percent relative to cAMP agonist control] | -12.7% [at 30.8 µM] | 5.06% [at 30.8 µM]
8 | COc1ccccc1N1CCN(S(=O)(=O)c2ccc3c(c2)NC(=O)C(C)C(=O)N3)CC1 (configuration not stated) | inactive | inactive | inactive | inactive | inactive | inactive | – | – | – | –
9 | COc1ccc(Cl)cc1-n1c(=S)sc2c(=O)[nH]c(SCC(=O)NCCC(C)C)nc21 | 15.1 µM (active) | inactive | inactive | inactive | inactive | inactive | – | – | – | –
10 | COc1cccc(NS(=O)(=O)c2ccc3c(c2)C2C=CCC2C(c2ccc(C(=O)O)cc2)N3)c1 (configuration not stated) | 9.53 µM (active) | inactive | inactive | inactive | inactive | inactive | – | – | – | –
11 | O=C1/C(=C\c2ccc(O)c(O)c2)C(c2ccccc2)=NN1c1ccccc1 | 16.9 µM (active) | inactive | inactive | inactive | inactive | inactive | – | – | – | –
12 | Cc1c(C(=O)N2CCC2)oc2ccc(Br)cc12 | inactive | inactive | inactive | 33.8 µM (active) | inactive | inactive | – | – | – | –
13 | O=S(=O)(N/N=C/c1cccnc1)c1ccc(Cl)c(Cl)c1 | inactive | inactive | – | inactive | – | – | – | 4.19% [at 17.1 µM, percent relative to cAMP agonist control] | -14.7% [at 30.8 µM] | 6.45% [at 30.8 µM]
14 | Cn1cc(C(=O)C(=O)N2CCCCC2)c2ccccc21 | inactive | inactive | inactive | inactive | inactive | inactive | – | – | – | –
15 | COc1ccc(/C(N)=N/OC(=O)c2ccc(C)c([N+](=O)[O-])c2)cc1 | inactive | inactive | – | inactive | – | – | – | 8.03% [at 17.1 µM, percent relative to cAMP agonist control] | 4.78% [at 30.8 µM] | 16.7% [at 30.8 µM]
16 | COC(=O)CN1C(=S)N(c2ccc(OC)cc2)C(=O)/C1=C/c1ccc(N2CCOCC2)cc1 | inactive | 100 µM (active) | 100 µM (active) | 75.7 µM (active) | inactive | 28.2 µM (active) | – | – | – | –
17 | COc1ccc([C@@H]2[C@@H]3C(=O)N(C(C)(C)C)C(=O)[C@@H]3[C@]3(Cc4ccccc4)C(=O)N(c4cccc(Br)c4)C(=O)N23)cc1 | inactive | inactive | – | inactive | – | – | – | 2.72% [at 17.1 µM, percent relative to cAMP agonist control] | -15.9% [at 30.8 µM] | 10.3% [at 30.8 µM]
18 | COc1ccc(-c2nc(C)ncc2-c2ccccc2)c(O)c1 | inactive | inactive | – | inactive | – | – | – | -0.293% [at 17.1 µM, percent relative to cAMP agonist control] | -10.8% [at 30.8 µM] | -4.43% [at 30.8 µM]
19 | N#C/C(=C(/O)C(Cl)(Cl)Cl)c1nc2ccccc2[nH]1 | inactive | inactive | inactive | inactive | inactive | inactive | – | – | – | –
20 | CC1=NOC(=O)/C1=C\c1ccc(-c2ccc(Br)cc2)o1 | 25.1 µM (active) | inactive | – | inactive | – | – | – | -0.7% [at 17.1 µM, percent relative to cAMP agonist control] | -10.2% [at 30.8 µM] | 11.6% [at 30.8 µM]
21 | COc1ccc(OCC(=O)OCCNC(=O)c2cccnc2)cc1 | inactive | inactive | – | inactive | – | – | – | -1.04% [at 17.1 µM, percent relative to cAMP agonist control] | -8.99% [at 30.8 µM] | 0.499% [at 30.8 µM]
22 | COC(=O)/C(N=Nc1cccc(C(F)(F)F)c1)=C(\C)O | inactive | inactive | – | inactive | – | – | – | 10.2% [at 17.1 µM, percent relative to cAMP agonist control] | -9.14% [at 30.8 µM] | 22.5% [at 30.8 µM]
